Rows were chosen to be rich in hits. Some 2.5% of all compounds tested hit in one or more screens of this group.
p53ts 39C kill – cytotoxicity in p53ts cells at nonpermissive temperature; H1299-p53A138V viability at 39C, ATP luminescence, 24 h; Potency, µM (titrated, usually from 46.1 µM), without a hit: top-dose activity change, negative = cell killing, actives largely listed as cytotoxic; 130,000 compounds, 1.5% hits; AID 902; also: nearly all actives have a fitted effect of over 55% in size
FLuc inh – firefly luciferase inhibition; purified firefly luciferase, luminescence, 8 min; AID 411; 72,000 compounds, 2.2% hits; P08659; Potency, µM (highest dose often 57.1 µM), inactives show at the highest dose activity change, negative = inhibition, usual class: inhibitors; also: nearly all actives have a fitted effect of over 40% in size
Target sequence (P08659 whole entry, looked up): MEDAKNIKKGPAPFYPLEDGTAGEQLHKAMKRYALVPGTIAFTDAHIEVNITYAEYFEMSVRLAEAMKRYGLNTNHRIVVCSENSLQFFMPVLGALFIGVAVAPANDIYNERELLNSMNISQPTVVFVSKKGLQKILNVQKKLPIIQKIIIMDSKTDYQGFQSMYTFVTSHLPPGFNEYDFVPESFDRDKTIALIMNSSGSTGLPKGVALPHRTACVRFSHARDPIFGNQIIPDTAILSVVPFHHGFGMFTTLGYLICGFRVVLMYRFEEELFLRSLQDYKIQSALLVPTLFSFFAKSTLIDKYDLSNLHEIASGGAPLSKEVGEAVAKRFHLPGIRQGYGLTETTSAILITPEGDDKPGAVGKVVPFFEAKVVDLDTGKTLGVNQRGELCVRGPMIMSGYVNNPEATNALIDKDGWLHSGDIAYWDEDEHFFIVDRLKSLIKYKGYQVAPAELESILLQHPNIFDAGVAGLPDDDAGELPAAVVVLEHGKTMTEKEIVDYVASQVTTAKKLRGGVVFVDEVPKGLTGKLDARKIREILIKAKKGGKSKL
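Firefly luciferase (PKLight detection mix) with 10 uM ATP in pH 7.2 imidazole buffer (KCl, MgCl2, Tween 20, BSA). Compounds tested across a concentration series (qHTS). Luminescence read after 8 min at ambient temperature.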
p53ts 32C tox – p53ts cell cytotoxicity, permissive temperature; H1299-p53A138V at 32C, ATP luminescence viability, 24 h; Potency, µM (top dose mostly 46.1 µM), without a hit: at the highest dose activity change, negative = cytotoxicity, usual class: cytotoxic; 130,000 compounds, 0.93% hits; AID 924;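 also: 0% = DMSO and -100% = full killing by reference compound; nearly all actives have a fitted effect of over 55% in size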
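Viability by ATPlite luminescence after 24 h compound treatment (up to 46 uM) at the permissive 32C. Cells are H1299 carrying p53 A138V. Scale runs from DMSO basal to 100 uM tamoxifen as full kill; AC50 from Hill fits.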
Active calls of the source: *; ? = inconclusive; nt = not tested or not shown; [ ] = remark or other dose. Calls follow the shape of the dose curve; as a rule, active = well fitted curve in the direction sought with a large enough effect; inconclusive = small, poorly fitted or top-dose-only effect, or another doubt; inactive = no such curve, though single readings can be large; an effect the other way counts as inactive or inconclusive. Unless noted, % is scaled to controls: 0 for no effect and ±100 for the full control effect; potency is read from the fitted curve at half-maximal effect.

SMILES	p53ts 39C kill	FLuc inh	p53ts 32C tox
O=C(CC(=O)Nc1ccccn1)Nc1ccccn1	4.5%	-1.7%	-6.9%
CCN(CC)CCCNC(=O)c1ccc(Cc2nc3ccccc3[nH]2)cc1	5.7%	nt	8.0%
COc1cc(CNC(=O)CCCCCCC(C)C)ccc1O	-19.0%	1.7%[11.4 µM]	-8.8%
Cc1cc(NC(=O)NC(=O)c2ccc(F)cc2F)n[nH]1	?	15.8µM*	?
Cc1cc(C(C)(C)C)c(OCCCN2CCOCC2)c(C(C)(C)C)c1	10.7%[9.22 µM]	1.3%[11.4 µM]	5.2%[9.22 µM]
Cn1c(CSCc2ccc(F)cc2)nnc1SCC(=O)Nc1nccs1	8.7%	1.4%	9.2%
CCc1ccc(CCOc2ccc(CC3SC(=O)NC3=O)cc2)nc1 (stereo not drawn)	3.9%	nt	-8.1%
CCc1ccc(-c2cn(-c3nc(C)cc(C)n3)c(=N)o2)cc1	-13.7%	15.8µM*	12.2%
Cc1cc(Cl)ccc1OCC(=O)N1CCCCC1	1.2%	-4.9%	-11.1%
CCOC(=O)c1cccc(NC(=O)c2cccs2)c1	-4.3%	-27.0%	-10.1%
N#C/C(=C\c1ccc(-c2ccccc2C(=O)O)o1)c1nc2ccccc2[nH]1	-4.9%	nt	-14.9%
O=C(Nc1ccc2c(c1)OCCO2)C1CCC1	-7.0%	-2.7%	-4.7%
Cc1cccc([N+](=O)[O-])c1C	14.5%	nt	6.3%[1.84 µM]
CCCCCc1nn2cc(-c3ccccc3)nc2s1	10µM*	nt	?
COc1ccc(C(=O)Nc2nc(-c3cccs3)cs2)cc1	-25.0%	15.8µM*	-14.9%
COC(=O)C/C=C\[C@@H](C)[C@@H](/C=N\OC[C@@H](C)[C@H](OCc1ccccc1)C(C)C)OC	2.7%[9.22 µM]	1.2%[11.4 µM]	-0.5%[9.22 µM]
O=C(Nc1ccc(F)cc1)C1CCCCC1	5.1%	-1.2%	2.2%
O=C1C[C@@H](O)[C@@H](O)[C@H]2[C@@H]3C(=O)N(c4cccc(Oc5ccccc5)c4)C(=O)[C@@H]3CC[C@H]12	9.4%[9.22 µM]	0.0%[11.4 µM]	0.1%[9.22 µM]
COC(=O)CC1=COC2OCC3=CC[C@@H]1C32 (stereo partly drawn)	3.5%[9.22 µM]	nt	0.8%[9.22 µM]
N[C@H](CCC(=O)NCS(=O)(=O)O)C(=O)O	-7.9%	2.2%	3.0%
CCn1cnc2cc(NCc3nc4ccccc4n3C)ccc21	?	12.6µM*	15.8µM*
O=C(Nc1cccc(Cl)c1)c1cc(-c2ccccc2)on1	-4.6%	nt	-29.5%
O=C(Nc1ccc2c(c1)Cc1ccccc1-2)c1ccco1	?	10µM*	?
CCCCN(CC)S(=O)(=O)c1cccc2cccnc12	-5.0%	-1.4%	7.9%
Cc1ccc(C)c(Nc2cc(C(=O)NCCCN(C)C3CCCCC3)c3ccccc3n2)c1	?	nt	-9.1%
SMILES	p53ts 39C kill	FLuc inh	p53ts 32C tox
Cc1ccc(Nc2nc(CSc3nnnn3C)cs2)cc1	?	12.6µM*	?
O=C(c1cc2ccccc2o1)N1CCN(c2ccccc2Cl)CC1	-15.6%	2.7%	-3.1%
Cc1cccc(OCc2nc(CC(=O)Nc3ccc(C)cc3C)cs2)c1	-9.1%	nt	-2.3%
CCc1ccc(NC(=O)CC2C(=O)N(c3cccc(C)c3)C(=O)N2Cc2ccco2)cc1 (stereo not drawn)	-19.9%	nt	-9.5%
Cc1ccc(Nc2c(-c3c[nH]c4ccccc34)nc3cc(C)ccn23)cc1	?	nt	-19.4%
CC(C)Sc1ncc(Cl)c(C(=O)Nc2c(C(=O)Nc3ccccc3)oc3ccccc23)n1	-14.7%	nt	16.6%
COc1ccc(NC(=O)CSc2nnc3scc(-c4ccc(Cl)cc4)n23)cc1	12.6µM*	nt	?
CCNC(=O)c1c(NC(=O)c2nc(S(=O)(=O)CC)ncc2Cl)sc2c1CCCC2	3.16µM*	nt	?
CC1(C)COCN1S(=O)(=O)c1ccc(C(=O)Nc2nnc(-c3ccc(Cl)s3)o2)cc1	7.94µM*	-0.2%	?
CCC(=O)N1CCN(c2ccc(NC(=O)c3cc4ccccc4o3)cc2Cl)CC1	?	-7.5%	?
O=C(COc1ccc(Cl)cc1Cl)Nc1ccccn1	0.631µM*	0.0794µM*	0.398µM*
CC(=O)NC12CC3CC(C1)CC(C(=O)OCC(=O)Nc1ncc(Cl)c(C)c1Cl)(C3)C2	0.4%	2.2%	7.2%
Cc1nn2cc(-c3ccc(OC(C)C)cc3)nc2s1	10µM*	nt	12.6µM*
O=C(CN1C(=O)c2ccccc2S1(=O)=O)c1ccccc1	nt	-25.8%[25.5 µM]	nt
CC1=C(CC[C@H](C)CO)O[C@@H]2C[C@@H]3[C@H]4CC[C@H]5C[C@@H](O)CC[C@]5(C)[C@@H]4CC(=O)[C@@]3(C)[C@@H]12	-5.0%[9.22 µM]	1.2%[11.4 µM]	-0.3%[9.22 µM]
COc1ccccc1CN1C(=O)CN(C2CCCCCC2)C(=O)C1c1ccc(C)cc1 (stereo not drawn)	-27.0%	nt	2.0%
Oc1ccccc1C(Sc1nc2ccccc2s1)Sc1nc2ccccc2s1	15.6%[9.22 µM]	-1.6%[11.4 µM]	-6.0%[9.22 µM]
CO[C@H]1COC(=O)[C@@H](C)COC(=O)[C@@H](COCc2ccccc2)NC(=O)C/C=C\[C@H]1C	3.3%[9.22 µM]	1.0%[11.4 µM]	-1.5%[9.22 µM]

Bioassay records: PubChem BioAssay, National Center for Advancing Translational Sciences (NCATS)
